# Hits are enriched below; roughly 9.5% of the tested compounds scored in any of these assays.
# RE007 growth inh – less growth of the S. pombe RE007 Vpr strain. AID 651644. S. pombe RE007 Vpr strain, BacTiter-Glo ATP luminescence, 24 h. Potency, µM (highest dose often 92.2 µM), most hits filed as inhibitors. 360,000 compounds, 0.21% hits; active = well fitted falling curve with a large enough effect; inconclusive = small, poorly fitted or top-dose-only effect; inactive = no such curve, though single readings can be large or run the other way; note: nearly all actives have a fitted effect of over 50% in size
#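 Fission yeast strain RE007, carrying one chromosomally integrated HIV-1 vpr copy, was seeded at OD 0.01 in PMG+AL medium with 23 nL pinned compound. After 24 h at 30 °C and 99% humidity, viability was read by BacTiter-Glo luminescence.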
# Pf growth 96h – P. falciparum growth inhibition at 96 hours | P. falciparum luciferase reporter growth, 96 h | 320,000 compounds, 6.9% hits | Potency, µM (highest dose often 28.7 µM), usual class: inhibitors | AID 504834; active = well fitted inhibition curve with a large enough effect; inconclusive = small, poorly fitted or top-dose-only effect, or another doubt; inactive = no such curve, though single readings can be large or run the other way
#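 Plates of compound plus infected erythrocytes (2% hematocrit, 0.05% parasitemia final) incubate 96 hours, 37 C, 5% CO2. Detection reagent added; reduced luminescence from the parasites' luciferase reporter flags inhibition.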
# SARS PLP yeast – SARS-CoV PLP inhibition in yeast | S. cerevisiae expressing SARS-CoV PLpro, growth rescue | Potency, µM (series often up to 32.9 µM), usual class: activators | 330,000 compounds, 0.19% hits; note: nearly all actives have a fitted effect of over 55% in size
# Pf growth 48h – P. falciparum growth inhibition at 48 hours (one generation) | P. falciparum luciferase growth in erythrocytes, 48 h | Potency, µM (highest dose often 28.7 µM), most hits filed as inhibitors | 310,000 compounds, 5.9% hits; active = well fitted inhibition curve with a large enough effect; inconclusive = small, poorly fitted or top-dose-only effect, or another doubt; inactive = no such curve, though single readings can be large or run the other way
#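 Erythrocytes infected with P. falciparum carrying an integrated firefly luciferase reporter (2% hematocrit, 0.1% parasitemia final) were exposed to compounds in RPMI 1640 with 0.5% Albumax at 37 C, 5% CO2. Growth inhibition was scored as reduced luminescence.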
# NS1 inh – blocks influenza NS1 protein function; 270,000 compounds, 0.4% hits; Potency, µM (top dose mostly 46.1 µM); AID 2326; note: actives are rising curves; nearly all actives have a fitted effect of over 50% in size
#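 S. cerevisiae expressing influenza A NS1, grown in glucose, washed, then diluted 1:100 into pH 6.0 -URA galactose medium with 23 nl compound. Growth recovery read as OD600; NS1-free strain serves as control.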
# Numbers stand for hits; - = inactive; ? = inconclusive; . = no result shown; [ ] = dose if it differs, or a comment. Unless noted, calls come from the whole dose curve.
SMILES,RE007 growth inh,Pf growth 96h,SARS PLP yeast,Pf growth 48h,NS1 inh
C=CC[C@H](N)C(=O)O,.,.,.,.,-
CC(C)N(C(=O)CSc1ccc(S(=O)(=O)N2CCCCC2)cn1)c1ccccc1,-,?,-,8.3µM,.
COC(=O)c1ccccc1NC(=O)c1noc2c1CCC2,-,1µM,-,3.3µM,-
Cc1ccc(C(=O)N2CC=C(c3ccccc3)CC2)s1,-,-,-,10µM,.
CC(CSc1nc2ccccc2s1)Cn1c(N2CCCC2)nc2c1c(=O)[nH]c(=O)n2C (stereo unspecified),-,10.4µM,-,11.7µM,-
O=C(NCCOc1ccccc1Cl)C(=O)NCCOc1ccccc1Cl,-,2.9µM,-,-[5.75 µM],.
CC(C)C(=O)NCCSc1c[nH]c2ccccc12,-,11.7µM,-,-,-
CCn1c(SCC(=O)NC2CC2)nnc1-c1ccc(F)cc1,-,-,-,-,-
CC(C)(C)c1ccc(C(=O)NCCOc2ccccc2)cc1,-,9.3µM,-,-,-
COc1cccc(CCc2nnc(CCC(=O)NCCC3CCCCO3)o2)c1 (stereo unspecified),-,-,-,-,-
CN(C)C(=O)c1cccc(-c2cccc3nccn23)c1,-,.,.,.,.
C=CCNc1ncnc2c1ncn2[C@H]1CN(C2CCCC2)C[C@@H](CO)O1,-,.,.,.,.
COc1cc2[nH]c(=O)c(C(=O)NCc3ccc(C)cc3)c(O)c2cc1OC,-,.,.,.,.
CC(=O)Nc1c(C(N)=O)oc2ccc(Cl)cc12,-,-,-,-,-
CCOC(=O)C1(Cc2ccccc2)CCCN(Cc2cccc(C(C)=O)c2)C1 (stereo unspecified),-,-,-,?,-
CC(C)(C)S(=O)N1Cc2cc(=O)n(Cc3ccccc3)c(CCO)c2[C@H]1CCO (stereo partly specified),-,.,.,.,.
O=C(c1ccccc1-c1ncc[nH]1)N1CCc2c([nH]c3ccccc23)C1c1ccccn1 (stereo unspecified),-,-,-,12µM,-
CCOC(=O)C1CCN(C2=C(NS(=O)(=O)c3ccc(Cl)cc3)C(=O)c3ccccc3C2=O)CC1,-,?,-,?,-
CCC(=O)N1CCN(c2ccc(NC(=O)COc3ccc(C)cc3C)cc2)CC1,-,-,-,?,-
CCOC(=O)CN(C(=O)CSc1nnc(COc2ccc(OC)cc2)n1C)c1ccccc1,-,12µM,-,?,-
CCOC(=O)C1=Nc2ccccc2C1=[N+]=[N-],0.25µM,-,-,?,-
Cc1ccc(-n2c(SCC(=O)N3CC(=O)Nc4ccccc43)nc3ccccc3c2=O)cc1,-,?,-,13µM,-
COc1ccccc1/C=C1\SC(=O)N(CC(=O)NCCCn2ccnc2)C1=O,-,?,.,11.7µM,-
CNC(=S)N(CCc1cccc(C)c1)Cc1cc2cc(OC)c(OC)cc2[nH]c1=O,.,-,-,-,?
COc1cc(/C=N/Nc2nc3ccccc3[nH]2)cc(OC)c1O,-,0.93µM,-,1.7µM,-
SMILES,RE007 growth inh,Pf growth 96h,SARS PLP yeast,Pf growth 48h,NS1 inh
Cc1cccc2cc(CN(Cc3cccnc3)C(=O)c3ccccc3F)c(Cl)nc12,-,?,-,?,-
S=C(Nc1ccccc1Cl)N(Cc1ccccc1)Cc1cccnc1,-,-,-,-,.
C/C(=N\N=C(/N)c1nonc1N)c1ccc2c(c1)OCO2,-,-,-,-,-
CC(C)(C)C(=O)OCC1OC(n2cnc(C(N)=O)n2)C(O)C1O (stereo unspecified),-,-,-,-,-
O=C(COc1ccccc1-c1ccccc1)N/N=C/c1cccc2ccccc12,-,9.3µM,-,?,-
Cc1ccc(N=C(N)N=C(N)N)c(C)c1,-,?,-,?,-
CCOc1ccc2oc(C(=O)NCc3ccccc3CN3CCCC3)c(C)c2c1,-,9.3µM,-,9.3µM,.
Cc1cc(CCC(=O)O)c(C)cc1CCC(=O)O,-,?,-,5.9µM,-
Cc1ccc(C)c(NC(=S)NCCN(C2CCCCC2)C2CCCC2)c1,-,?,-,10.4µM,.
Cn1c(COc2ccccc2)nnc1SCC(=O)Nc1ccc(N2CCOCC2)c(Cl)c1,-,4.1µM,-,?,-
O=c1[nH]cnc(O)c1C(c1ccc([N+](=O)[O-])cc1)c1c(O)nc[nH]c1=O,-,-,-,-,-
Oc1ccc(Cl)cc1-c1cc(-c2cccc(Br)c2)n[nH]1,-,.,-,2.9µM,-
CC(=O)c1ccc(OCCCC(=O)N2CCN(S(=O)(=O)c3cc(C)ccc3C)CC2)cc1,-,?,-,?,.
COc1cc(OC)cc(C(=O)NCC(=O)Nc2ccc(OC)c(Cl)c2)c1,-,-,-,-,-
CC(C)(C)c1ccc2c(c1)N(CC(=O)N1CCCC1)C(=O)CO2,-,-,-,11.7µM,-
Cc1csc(NC(=O)c2ccc(C)c(S(=O)(=O)N3CCCCC3)c2)n1,-,4.1µM,-,3.3µM,-
C[C@@H](CN1C2=NC[C@H](Cc3ccc(O)cc3)N2C[C@H]1Cc1ccc(O)cc1)NC(=O)CCC1CCCCC1,-,1.7µM,-,7.4µM,-
CC1(C)S[C@@H]2[C@H](C(=O)O)N=C(Cc3ccccc3)N2[C@H]1C(=O)O,.,.,.,.,-
COc1ccc(S(=O)(=O)N2CCOCC2)cc1NC(=O)CCCOc1ccc(C(C)=O)cc1,-,.,.,.,.
CC1(C)NC(=O)N(CC(=O)N2CCCC(C(F)(F)F)C2)C1=O (stereo unspecified),-,-,-,?,.
Cc1cccc(CC(=O)NCC2CCCCC2)c1,-,?,-,-,-
COc1ccc(CC(=O)Oc2ccccc2Cl)cc1S(=O)(=O)N1CCOCC1,-,-,-,-,.
CC(C)(C)CC(C)(C)c1ccc(OCCOCC[N+](C)(C)Cc2ccccc2)cc1,-,0.465µM,.,0.928µM,.
Cc1cc(C)c(C#N)c(SCC(=O)c2ccc(Cl)cc2Cl)n1,-,10.4µM,-,13.1µM,-
Cc1noc2ncnc(Oc3cc(Cl)ccc3Cl)c12,-,13.1µM,-,?,-
c1ccc([C@H]2CN3C(=N2)Sc2ccccc23)cc1,?,-,-,-,.
CCOc1cc(CNC2CCCC2)cc(Cl)c1OCc1ccccc1,-,?,-,13µM,-
CCOC(=O)C1=C(C)N=c2s/c(=C/c3cccc([N+](=O)[O-])c3O)c(=O)n2C1c1ccc(OC)cc1OC (stereo unspecified),-,4.7µM,-,?,-
O=C(NCc1ccccc1)c1noc2c1CCCC2,15.8µM,-,-,-,-
O=C(COc1ccccc1Cl)Nc1ccc2c(c1)OCO2,-,-,-,-,-

# Screens (PubChem)
